In the library only some 14% were active in any assay of this set; here they are far more common.
Giardia FBPA inh: qHTS Assay for Inhibitors of Fructose-1,6-bisphosphate Aldolase from Giardia Lamblia; A8B2U2; purified Giardia FBPA; Potency, µM (titrated, usually from 59.6 µM), most hits filed as inhibitors; hit rate 0.71% among 290,000; also: nearly all actives have a fitted effect of over 55% in size
Target sequence (A8B2U2 whole entry, looked up): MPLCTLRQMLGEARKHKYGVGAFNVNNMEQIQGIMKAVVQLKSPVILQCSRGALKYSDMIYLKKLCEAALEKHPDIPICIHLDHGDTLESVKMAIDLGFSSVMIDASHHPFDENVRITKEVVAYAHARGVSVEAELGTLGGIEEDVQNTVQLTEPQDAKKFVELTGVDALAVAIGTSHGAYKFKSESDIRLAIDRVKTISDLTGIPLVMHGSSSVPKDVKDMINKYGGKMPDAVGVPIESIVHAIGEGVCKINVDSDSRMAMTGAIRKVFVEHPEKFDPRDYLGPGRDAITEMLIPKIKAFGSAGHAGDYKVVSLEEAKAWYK
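Giardia FBPA (40 nM reagent) was preincubated 10 min at RT with compound (up to 57.5 uM final), then substrate plus GAPDH/TPI/NAD/arsenate coupling system with diaphorase/resazurin was added; resorufin fluorescence (525/598 nm) was read after 20 min.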
Sm TGR inh: qHTS Assay for the Inhibitors of Schistosoma Mansoni Peroxiredoxins; Schistosoma mansoni thioredoxin glutathione reductase (TGR), Q962Y6; purified TGR, DTNB reduction, TNB absorbance 405 nm; Potency, µM (series often up to 114 µM), most hits filed as inhibitors; hit rate 3% among 360,000; AID 485364, 2010; also: nearly all actives have a fitted effect of over 60% in size
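TGR 20 nM + NADPH 100 uM (dispensed conc.), cpd preinc 15 min RT; start with NADPH (500 uM addition) then DTNB (15 mM addition). Kinetic TNB absorbance, 405 nm filter. Four-parameter Hill fit across titration.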
Pf growth 48h: Primary qHTS for delayed death inhibitors of the malarial parasite plastid, 48 hour incubation; hit rate 5.9% among 310,000; Potency, µM (titrated, usually from 28.7 µM), hits mostly inhibitors; P. falciparum luciferase growth in erythrocytes, 48 h; AID 504832, 2011
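Read-out is firefly luciferase luminescence from an integrated reporter in P. falciparum, so falling signal marks reduced parasite growth. Infected erythrocytes were at 2% hematocrit and 0.1% parasitemia (final) in Albumax-supplemented RPMI 1640.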
Pf growth 96h: Primary qHTS for delayed death inhibitors of the malarial parasite plastid, 96 hour incubation. Potency, µM (doses to about 28.7 µM), most hits filed as inhibitors. P. falciparum luciferase reporter growth, 96 h. hit rate 6.9% among 320,000. AID 504834, 2011
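Delayed-death screen, second-generation endpoint: infected erythrocytes, 2% hematocrit, 0.05% parasitemia final; 96 hours at 37 C, 5% CO2; luciferase detection reagent; luminescence decrease equals reduced growth.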
HCMV antiviral: qHTS Assay for inhibitors of the human cytomegalovirus (HCMV); AID 1259415, 2018; activity change, negative = inhibition, % at 57.5 µM; HFF cells, HCMV-luciferase reporter, 72 h; stronger effect = lower value; hit rate 4.5% among 410,000; in the data active = activity change below about -60%; inconclusive = no clear call, values can overlap the other calls; inactive = above about -39%
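Cell-based, HFFs, 1000 cells/well, 16 h 37C; cpds in DMSO + HCMV-luc, MOI 1 PFU/cell; 72 h 37C; OneGlo luminescence after 5 min RT; norm. to buffer vs Salinomycin 10uM.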
A number is an active result; 0 = inactive; ? = inconclusive; - = no result shown. Unless noted, calls follow the shape of the dose curve; as a rule, active = well fitted curve in the direction sought with a large enough effect; inconclusive = small, poorly fitted or top-dose-only effect, or another doubt; inactive = no such curve, though single readings can be large; an effect the other way counts as inactive or inconclusive.

SMILES | Giardia FBPA inh | Sm TGR inh | Pf growth 48h | Pf growth 96h | HCMV antiviral
Cc1ccc2c(C)c(C(=O)Nc3cccnc3)oc2c1C | - | - | - | - | 0
Cc1ccc2c(c1)/C(=N/OS(=O)(=O)c1ccccc1)CCS2 | - | - | - | - | 0
COc1ccc(NC(=O)C2CCN(S(C)(=O)=O)CC2)cc1 | 0 | 0 | 0 | - | 0
Cc1ccc(NC(=O)CN2C(=O)COc3ccc(S(=O)(=O)N4CCCCCC4)cc32)cc1C | - | 0 | - | - | 0
CCn1cc(CN2CCC(n3nccc3NC(=O)CCOc3ccccc3)CC2)c(C)n1 | - | 0 | 0 | 0 | 0
Fc1ccc(N2CCN(Cc3cn[nH]c3-c3ccccc3)CC2)cc1 | 0 | 0 | ? | 0 | 0
O=C(c1cc2ccccc2oc1=O)N(Cc1cccs1)Cc1cccs1 | 0 | 0 | 0 | ? | ?
CC(C)NC(=O)NC(=O)CSc1nnc(-c2c[nH]c3ccccc23)o1 | - | 0 | 0 | 0 | 0
CCC(C)NC(=O)C1=CC(c2ccc3c(c2)OCO3)=NS(=O)(=O)N1C (centres undefined) | - | 0 | - | - | 0
CCOc1ccc(-c2cc(C(=O)NCCc3ccc(OC)c(OC)c3)c3c(-c4ccc(F)cc4)[nH]nc3n2)cc1 | - | 0 | - | - | -92
NC(=O)CN1C(=O)NC2(CCCc3sccc32)C1=O (centres undefined) | 0 | 0 | 0 | 0 | 0
C=CCSc1nc(N)c(C#N)c(-c2ccc(C)cc2)c1C#N | 0 | 0 | ? | 0 | ?
CC(=O)NC(=C(Cl)Cl)S(=O)(=O)c1ccccc1 | 0 | ? | ? | ? | -99
CN(CC(O)COc1c(F)cc(Br)cc1F)C1CCCCC1 (centres undefined) | 0 | 0 | 9.28µM | 0 | ?
COc1ccccc1OCC(=O)N/N=C/C=C/c1ccc([N+](=O)[O-])o1 | 0 | 45µM | 4.1µM | 1.5µM | 0
Cc1ccc(NC(=O)C2CCN(S(=O)(=O)c3cccc(C(F)(F)F)c3)CC2)nc1 | - | 0 | 0 | 0 | -94
Cc1sc2ncn(CC(=O)N3CCN(c4cccc(Cl)c4)CC3)c(=O)c2c1S(=O)(=O)N1CCC(C)CC1 | - | 0 | - | - | 0
CC(C)CCCCCCNC(=S)Nc1ccc(S(=O)(=O)N2CCOCC2)cc1 | 0 | 0 | ? | ? | -85
COc1cc(/C=C/C(=O)OCC(=O)NCCc2ccc(S(N)(=O)=O)cc2)ccc1OCC#N | - | 0 | 0 | 0 | 0
Cc1[nH]c2ccccc2c1C(=O)C(=O)N(C)C1CCCCC1 | 0 | 0 | 2.62µM | 2.62µM | 0
CC(NCC1(N2CCOCC2)CCCCC1)C(=O)Nc1ccc(Cl)cc1Cl (centres undefined) | ? | 0 | ? | 9.28µM | 0
COc1ccc(S(=O)(=O)CCC(=O)NCc2ccc(C)o2)cc1 | 0 | ? | 0 | 0 | 0
C[C@H](CO)N1C[C@H](C)[C@@H](CN(C)Cc2ccc(F)cc2)Oc2ncc(Br)cc2C1=O | - | - | - | - | 0
CCCN(CC(=O)Nc1ccccc1C)C(=O)C1CC(=O)N(Cc2ccccc2)C1 (centres undefined) | - | 0 | 0 | 0 | -98
CCOC(=O)C1=CCN(S(=O)(=O)c2ccccc2Cl)C1c1ccc(Cl)cc1 (centres undefined) | - | - | - | - | 0
SMILES | Giardia FBPA inh | Sm TGR inh | Pf growth 48h | Pf growth 96h | HCMV antiviral
COc1ccc(O)c(O)c1/C=C1\[C@@H](C)CCC2C(C)(C)CCC[C@]12C (some centres undefined) | - | - | - | - | 0
Cc1ccc2nc(-c3cccc(Br)c3)cc(C(=O)NC3CC3)c2c1 | 0 | 0 | 4.65µM | ? | 0
Cc1ccc(NS(=O)(=O)c2ccc3c(c2)CC(C)N3C(=O)C2CCC2)cc1Cl (centres undefined) | - | 0 | - | - | -76
CC(C)(C)c1cc[n+](C2=C([O-])c3ccccc3C(=O)/C2=N\S(=O)(=O)c2ccccc2)cc1 | ? | 0 | 3.7µM | 4.15µM | 0
CC(C)(C)c1cc(CCC(=O)N2CCC2)cc(C(C)(C)C)c1O | - | 0 | 0 | 0 | -
BrC(=C\c1ccccc1)/C=N/n1cnnc1 | 0 | 0 | 10µM | 0 | -99
CC12CN3CC(C)(CN(C1)C3c1ccc3ccccc3c1O)C2=O (centres undefined) | 13µM | 0 | 0 | 0 | 0
O=C(Cn1cnnn1)NC1CCCN(Cc2ccccc2F)C1 (centres undefined) | 0 | 0 | 0 | 5.22µM | ?
CCOP(=O)(OCC)c1nc(-c2ccc(Br)cc2)oc1N1CCCCC1 | 0 | 0 | 10.4µM | 0 | ?
O=C(Nc1nc(-c2ccc(Cl)cc2Cl)cs1)c1ccc(OCC2CCCO2)cc1 (centres undefined) | 0 | 0 | 0 | ? | -63
CCOC(=O)C(Cc1ccccc1)C(=O)c1ccco1 (centres undefined) | - | 0 | ? | 0 | 0
O=C(CSc1ccccn1)Nc1nonc1[N+](=O)[O-] | - | 7.1µM | ? | ? | 0
N=C(N)c1ccc(/C=C/c2ccc(C(=N)N)cc2O)cc1 | 0 | 0 | 1.1µM | 0.076µM | 0
CC(C)(C)CC(C)(C)c1ccc(OCCOCC[N+](C)(C)Cc2ccccc2)cc1 | 0 | 0 | 0.928µM | 0.465µM | -93.9
COC(=O)[C@H]1[C@H]2C[C@@H]3c4[nH]c5cc(OC)ccc5c4CCN3C[C@H]2C[C@@H](OC(=O)/C=C/c2cc(OC)c(OC)c(OC)c2)[C@@H]1OC | - | 0 | 0.74µM | 0.93µM | 0

High-throughput results from PubChem BioAssay.
